Test results as given in PubChem BioAssay AID2283145 (EPA ToxCast).
Results filed as inconclusive are left out. Activity calls are given as the source filed them. The calls were made as follows: active = hit-call score of the fitted dose curve at least 0.9, where 1 is the maximum; inconclusive = response in the unintended direction; inactive = score below 0.9.

Each compound was assayed against human Cyclin-Dependent Kinase 6 (CDK6), CDK6 (gene 1021) (UniProt Q00534) (assay: NVS_ENZ_hCDK6: NovaScreen (NVS) Enzymatic Assay for human Cyclin-Dependent Kinase 6 (CDK6)).
Chain of human Cyclin-Dependent Kinase 6 (CDK6), CDK6 (gene 1021) (Q00534 whole entry, looked up): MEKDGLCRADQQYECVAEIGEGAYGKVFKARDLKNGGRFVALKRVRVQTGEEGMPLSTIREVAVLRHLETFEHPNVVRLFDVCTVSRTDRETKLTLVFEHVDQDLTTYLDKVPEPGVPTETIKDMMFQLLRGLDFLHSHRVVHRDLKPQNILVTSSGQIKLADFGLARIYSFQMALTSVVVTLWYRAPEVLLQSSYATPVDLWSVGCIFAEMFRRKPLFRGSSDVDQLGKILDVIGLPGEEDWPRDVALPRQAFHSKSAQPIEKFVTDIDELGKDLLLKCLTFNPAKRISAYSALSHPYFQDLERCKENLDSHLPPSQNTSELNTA
Method: NVS_ENZ_hCDK6 is a biochemical, single-readout assay that uses extracted gene-proteins in a cell-free assay. Measurements were taken 1 hour after chemical dosing in a 384-well plate.NVS_ENZ_hCDK6 is one of one assay component(s) measured or calculated from the NVS_ENZ_hCDK6 assay. It is designed to make measurements of enzyme activity, a form of enzyme reporter, as detected with fluorescence intensity signals by Fluorescence and electrophoretic mobility shift technology.Data from the assay component NVS_ENZ_hCDK6 was analyzed into 1 assay endpoint. This assay endpoint, NVS_ENZ_hCDK6, was analyzed in the positive analysis fitting direction relative to DMSO as the negative control and baseline of activity. Using a type of enzyme reporter, loss-of-signal activity can be used to understand changes in the enzymatic activity as they relate to the gene CDK6. Furthermore, this assay endpoint can be referred to as a primary readout, because this assay has produced multiple assay endpoints where this one serves a enzymatic activity function. To generalize the intended target to other relatable targets, this assay endpoint is annotated to the kinase intended target family, where the subfamily is serine/threonine kinase.
Binding assays used specific radioligands (tritiated, iodinated) with non-radioactive competitive displacement ligands in agonist or antagonist protocols (as indicated) and various reference compounds and inhibitors to titrate specific binding to receptors and transporters. Most enzyme assays (CYPs, kinases, phosphatases, proteases, HDACs) used recombinant protein and specific substrates (fluorescence mostly, some colorimetric and radioactive) and inhibitors, followed by a biochemical separation of substrate and product. All assays for the biochemical HTS were initially run in duplicate at a single concentration (10 uM for CYP450 assays and 25 uM for all others). […] Each assay was run with positive and negative controls, and concurrent controls on every plate. The follow-up (secondary) screen tested active chemical-pairs in concentration series, as well as a few additional assays not tested in the primary screen, some selected negative inactives, and several cases re-run in the concentration series for confirmatory purposes.
`CN(C)[C@@H]1C(=O)C(C(N)=O)=C(O)[C@@]2(O)C(=O)C3=C(O)c4c(O)cccc4[C@@](C)(O)[C@H]3[C@H](O)[C@@H]12` was tested, and the AC50 was 23.1 µM (active). In the case of `S=C([S-])NCCNC(=S)[S-].[Mn+2]`, the AC50 is reported as 10.5 µM (active). With `S=C(S)NCCNC(=S)S.[Mn+2].[S-]C([S-])=NCCN=C([S-])[S-].[Zn+2]` the AC50 was 9.65 µM (active). `Nc1c(Cl)c(Cl)nc(C(=O)O)c1Cl` was tested, and the outcome was “inactive”.
